# LGR2 antag = inhibitors of bursicon-induced LGR2 CRE-luciferase signal, primary screen, cell-based, HEK293, CRE-luciferase reporter, bursicon stimulation; bursicon-stimulated, 4 h; inhibition, % at 9.99 µM; 380,000 tested, 0.35% active; Drosophila bursicon receptor LGR2 (rickets);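 active = drop in luminescence signal, shown as inhibition above about 50% in the replicate tests, limit read from the data, passing the limit was not always enough; inconclusive = probably only some replicates passing the limit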;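 note: agonist challenge used bursicon conditioned medium at about half maximal strength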
# PAX8 inh HTS = inhibitors of PAX8-driven TPO luciferase reporter, primary screen, RMG-I cells, single concentration | 360,000 tested, 1.2% active | SteadyGlo, 24 h | inhibition, % at 12.6 µM;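 active = mean replicate inhibition at least 60% with every replicate also reaching 60%; inconclusive = only one of the two criteria is met; inactive = mean below 60% and not all replicates reaching 60%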;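 note: luciferase light reporting Pax8 driven TPO promoter activity; plate controls were median of neutral control wells for no effect and mitoxantrone controls for full effect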
# EWS-Fli block = EWS/Fli-driven NR0B1 reporter inhibitors, primary screen, A673 cells, NR0B1 luciferase, luminescence, MLPCN library; viability-normalised; inhibition, % at 12.6 µM; 350,000 tested, 0.67% active;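 active = mean inhibition of at least 50% after viability correction, with every replicate also passing that limit; inconclusive = mean reaches 50% but only one of two replicates passes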;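 note: firefly luciferase signal divided by Alamar Blue viability fluorescence both relative to DMSO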
# F508del corr = F508del CFTR correction, initial screen, CFBE line, single point | 350,000 tested, 0.36% active | AID 720511, 2013 | activity (quench increase), % at 7.58 µM | CFBE cells, YFP halide quenching; stimulated with forskolin plus potentiator P3; % fluorescence drop versus neutral controls;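 active = mean added fluorescence quench of at least 8% versus neutral control, with both replicates also reaching 8%; inconclusive = only one of the mean or replicate conditions met; inactive = mean below 8% and not both replicates reaching 8%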;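 note: cells transiently co-express mutant CFTR-F508del with the halide-sensitive YFP; corrector assay measuring rescue of mutant channel to the surface after 24 h compound exposure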
# The depositor's hits bear a star; u = inconclusive; x = no result shown; ! = not active in a repeat. The list is not random: actives were taken first. Their share in the collection is about 1.8%.
SMILES,LGR2 antag,PAX8 inh HTS,EWS-Fli block,F508del corr
C[C@@H]1CN([C@H](C)CO)C(=O)c2cc(NC(=O)c3ccccc3)ccc2O[C@@H](C)CCCCO[C@@H]1CN(C)Cc1ccc(Cl)c(Cl)c1,15,51,2,4
O=C(Nc1ccc2nc3n(c(=O)c2c1)CCCCC3)c1cc([N+](=O)[O-])ccc1F,u,90*,x,-2
Clc1cccc(-c2ccc(C=Nc3ccc(N4CCOCC4)cc3)o2)c1Cl,23,3,13,14*
Cc1nnc(NC(=O)c2nc(S(=O)(=O)Cc3ccccc3)ncc2Cl)s1,-29,6,58*,2
O=C(O)COCC(=O)N1CCN(c2cc(C(F)(F)F)nc3ccccc23)CC1,-9,11,2,2
O=C1c2cccc3c(O)ccc(c23)C(=O)N1c1ccc(Cl)cc1,-18,102*,26,19*
Clc1ccc(-n2nnnc2Sc2ncnc3sccc23)cc1,46,x,x,x
Cn1c(CCNC(=O)c2ccco2)nc2cc(NC(=O)c3ccco3)ccc21,x,-96,x,x
Cn1c(=NC(=O)C2CCN(S(=O)(=O)c3cccs3)CC2)sc2ccccc21,1,-2,5,-3
COC(=O)C(CC#Cc1ccc2c(c1)[C@]1(C(=O)N2)[C@H](C(=O)NC[C@H](O)c2ccccc2)[C@H]2C(=O)O[C@H](c3ccccc3)[C@H](c3ccccc3)N2[C@@H]1c1ccccc1OCCO)C(=O)OC,x,101*,71*,-1
Cn1nnnc1Sc1ncnc2scc(-c3ccc([N+](=O)[O-])cc3)c12,91*,108*,19,-4
O=C(NCc1ccco1)C1Cc2cc(Cl)ccc2O1 (configuration not stated),-20,13,1,3
CC(=O)N1CCN(c2ccc(NC(=O)c3ccc4c(c3)OCCO4)cc2Cl)CC1,-36,-34,-67,x
COc1ccc(C2NCCc3c2[nH]c2ccccc32)cc1COc1ccc(F)cc1 (configuration not stated),x,22,78*,-4
CC(=O)c1c(C)[nH]c(C(=O)Nc2nc(C)cs2)c1C,x,58,74*,-2
C=CCCC(=O)Nc1nc(C)c(-c2csc(Nc3cc(OC)ccc3OC)n2)s1,16,56,58*,8.8*
CCOC(=O)c1cccc(NC(=O)c2cc3ccccc3o2)c1,-15,-79,84*,-1
COc1ccccc1S(=O)(=O)N(C)C[C@@H]1Oc2cc(C#CCC(C)C)ccc2S(=O)(=O)N([C@H](C)CO)C[C@@H]1C,-6,27,17,3
CO[C@H]1CN(C)C(=O)c2cc(NS(C)(=O)=O)ccc2OC[C@H](C)N(C(=O)C2CCC2)C[C@H]1C,0,x,-4,-4
CCOC(=O)n1c(=O)n(Cc2ccc(F)cc2)c2ccccc21,-13,6,1,0
COc1ccccc1-c1ccc2c(c1)O[C@H](CN(C)Cc1ccc3c(c1)OCO3)[C@H](C)CN([C@H](C)CO)S2(=O)=O,-4,67*,2,-1
CCN(Cc1ccccc1)C(=O)C1CCN(C/C(C)=C/c2ccccc2)CC1,1,10,-7,x
C[C@H](CO)N1C[C@H](C)[C@H](CN(C)S(=O)(=O)c2cccs2)OCCCC[C@H](C)Oc2ccc(NC(=O)Nc3ccc(C(F)(F)F)cc3)cc2C1=O,-14,75*,-6,0
O=CNc1cc(-c2ccc(C(=O)NC3CC3)cc2)cn2c(-c3ccccc3)cnc12,-20,48,-13,14*
CC(C)CNC(=O)C(=O)Nc1ccc2c(c1)N(S(=O)(=O)c1cccs1)CCC2,-4,-11,-23,0
SMILES,LGR2 antag,PAX8 inh HTS,EWS-Fli block,F508del corr
N#CC(C#N)=C1C=CC=CN1/C(=C\c1ccco1)C(=O)c1ccc(Br)cc1,23,102*,x,x
CC(C)C(=O)NC(c1cccc([N+](=O)[O-])c1)c1ccc2cccnc2c1O (configuration not stated),11,78*,33,-12
C[C@H]1CCCCO[C@@H](CN(C)S(=O)(=O)c2ccccc2)[C@@H](C)CN([C@@H](C)CO)C(=O)c2cc(NC(=O)NC3CCCCC3)ccc2O1,14,69*,14,-2
COCc1cc(C)nc2sc(C(=O)NN)c(-n3cccc3)c12,-10,61*,3,-2
CCCCCCCCCCn1ccc(=N)cc1,36,83*,58*,-20
N[C@@H](Cc1ccc(O)c(O)c1)C(=O)O,2,-25,-12,2
Cc1ccnc(NS(=O)(=O)c2ccc(NC(=O)c3cc(=O)c4ccccc4o3)cc2)n1,-14,-6,-4,-3
CC(OC(=O)c1ccc(Cl)nc1)C(=O)NC(C)(C)C (configuration not stated),-11,1,2,10*
C[C@@H]1CN([C@@H](C)CO)C(=O)c2cc(NC(=O)C3CC3)ccc2O[C@H]1CN(C)Cc1ccc(C(F)(F)F)cc1,4,5,4,0
C=CCOc1cccc(C(=O)/C=C2/C(=O)Nc3ccccc32)c1,5,0,54*,1
O=C(C(=Cc1ccccc1)CN1CCCCC1)c1ccccc1,94*,104*,58*,-3
COc1ccccc1S(=O)(=O)N1CC[C@@H]2[C@H](CO)Nc3ccc(-c4ccc(F)cc4)cc3[C@@H]21,6,67*,-13,1
COC(=O)C[C@H]1C[C@H]2c3cc(NS(=O)(=O)c4ccc(F)cc4)ccc3O[C@H]2[C@@H](CO)O1,-5,-13,1,-7
c1ccc(CNc2nc(NCc3cccs3)nc3ccsc23)cc1,57*,35,12,1
COc1ccccc1CCn1cnc(-c2ccc(OC)c(OC)c2)c1C(C)C,-6,21,20,4
O=C(Nc1ccccc1)[C@H]1[C@H](CO)[C@H]2Cn3c(ccc(C4=CCCCC4)c3=O)[C@H]2N1Cc1cocn1,-1,2,-4,x
